# Assay outcomes (PubChem BioAssay)
# CIT2-GFP yeast – modulators of TOR pathway CIT2-GFP in S. cerevisiae | hit rate 0.065% among 320,000 | AID 2029 | GFP response vs DMSO, % at 10 µM | S. cerevisiae CIT2-GFP strain, flow cytometry, 3 h; 100 means same as DMSO wells;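 active = GFP response relative to DMSO above a set limit, near the screen mean plus 3 SD, cut at about 150% in these data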;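 note: ratio of well median GFP fluorescence to mean of DMSO wells on the plate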
# VLA-4 inh – inhibition in a human VLA-4 binding assay. P13612. VLA-4 expressing cells, ligand binding flow cytometry. inhibition, % (about 7 µM as worked out from the volumes in the protocol). hit rate 0.2% among 330,000; in the data active = inhibition above about 50%
# Target sequence (P13612 whole entry, looked up): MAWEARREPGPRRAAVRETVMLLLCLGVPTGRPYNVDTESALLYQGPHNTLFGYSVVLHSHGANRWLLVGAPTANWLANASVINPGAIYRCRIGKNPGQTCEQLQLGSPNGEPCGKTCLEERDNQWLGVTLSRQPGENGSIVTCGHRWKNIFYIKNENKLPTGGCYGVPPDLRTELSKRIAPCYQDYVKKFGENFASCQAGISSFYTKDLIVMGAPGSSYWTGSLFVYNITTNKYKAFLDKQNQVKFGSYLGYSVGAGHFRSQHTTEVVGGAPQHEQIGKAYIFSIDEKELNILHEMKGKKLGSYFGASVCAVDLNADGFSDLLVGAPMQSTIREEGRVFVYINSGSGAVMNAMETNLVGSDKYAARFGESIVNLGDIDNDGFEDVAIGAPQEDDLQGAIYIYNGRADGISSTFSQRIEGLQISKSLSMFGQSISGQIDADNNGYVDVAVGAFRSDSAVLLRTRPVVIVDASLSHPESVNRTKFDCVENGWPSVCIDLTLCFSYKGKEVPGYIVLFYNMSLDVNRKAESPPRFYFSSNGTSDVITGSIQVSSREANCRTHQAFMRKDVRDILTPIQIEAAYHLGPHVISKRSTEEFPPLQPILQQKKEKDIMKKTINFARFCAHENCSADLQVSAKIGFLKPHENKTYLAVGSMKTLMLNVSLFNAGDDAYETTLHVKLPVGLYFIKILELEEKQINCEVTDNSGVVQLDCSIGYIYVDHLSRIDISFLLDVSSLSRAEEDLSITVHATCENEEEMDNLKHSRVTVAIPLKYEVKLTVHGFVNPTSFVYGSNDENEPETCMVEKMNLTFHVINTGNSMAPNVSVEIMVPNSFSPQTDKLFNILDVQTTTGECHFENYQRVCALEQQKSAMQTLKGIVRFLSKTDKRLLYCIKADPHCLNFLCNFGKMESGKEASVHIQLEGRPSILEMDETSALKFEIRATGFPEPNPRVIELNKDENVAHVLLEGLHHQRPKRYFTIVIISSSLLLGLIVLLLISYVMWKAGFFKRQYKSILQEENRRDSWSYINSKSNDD
# LAP4 TOR yeast – modulators of TOR pathway LAP4-GFP in S. cerevisiae | S. cerevisiae LAP4-GFP multiplex, flow cytometry GFP, 3 h; median GFP as percent of DMSO wells | GFP response vs DMSO, % at 10 µM | hit rate 0.34% among 320,000 | AID 2023;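 active = GFP response vs DMSO above a set limit, about the screen mean plus 3 SD, cut at about 150% in these data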
# MEP2-GFP yeast – modulators of TOR pathway MEP2-GFP in S. cerevisiae; S. cerevisiae MEP2-GFP strain, flow cytometry GFP, 3 h; 100% = DMSO control level; hit rate 0.51% among 330,000; GFP response vs DMSO, % at 10 µM;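 active = GFP response versus DMSO above a set limit, roughly screen mean plus 3 SD, cut at about 180% in these data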;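 note: median GFP fluorescence of the barcode-gated MEP2-GFP cells per well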
# RPL19A-GFP yeast – alters RPL19A-GFP fluorescence in TOR pathway yeast screen | hit rate 0.3% among 330,000 | S. cerevisiae RPL19A-GFP strain, flow cytometry, 3 h; hits give low values | AID 2025 | percent response vs DMSO, % at 10 µM;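 active = percent response vs DMSO below 50%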;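 note: median channel GFP fluorescence of the barcoded RPL19A-GFP strain; ratio of sample median GFP to plate DMSO average so 100% = DMSO; lower means less RPL19A-GFP as with rapamycin TOR inhibition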
# AGP1-GFP MLPCN – yeast TOR pathway AGP1-GFP modulation | S. cerevisiae AGP1-GFP multiplex flow cytometry, 3 h; GFP as percent of DMSO wells | GFP response vs DMSO, % at 10 µM | hit rate 0.02% among 320,000 | AID 2066;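 active = GFP response relative to DMSO above a set limit, near screen average plus 3 SD, cut at about 150% in these data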;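 note: median GFP channel fluorescence of the gated AGP1 strain per well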
# LAP4 cherry2 – reconfirmed LAP4-GFP TOR pathway modulator in yeast. GFP response vs DMSO, % at 10 µM. AID 2621. hit rate 20% among 590. S. cerevisiae LAP4-GFP strain, flow cytometry GFP, 3 h. shares compounds with LAP4 TOR yeast;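 active = GFP signal as percent of the solvent control above about 150%, meaning raised reporter expression, limit read from the data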;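 note: ratio of well median GFP fluorescence to plate DMSO mean so 100% = DMSO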
# MEP2 cherry2 – reconfirmed MEP2-GFP TOR pathway modulator in yeast. shares compounds with LAP4 TOR yeast. S. cerevisiae MEP2-GFP strain, flow cytometry GFP, 3 h. GFP response vs DMSO, % at 10 µM. hit rate 10% among 590;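 active = GFP signal above 150% of the solvent control wells, that is a rise of more than half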;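 note: median channel GFP fluorescence of all gated yeast cells per well; ratio of median GFP to plate DMSO average so 100% = DMSO level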
# RPL19A GFP CP2 – yeast RPL19A-GFP TOR reporter modulation, second cherry pick; hit rate 3% among 590; GFP response vs DMSO, % at 10 µM; shares compounds with LAP4 TOR yeast; AID 2623; S. cerevisiae RPL19A-GFP strain, flow cytometry GFP, 3 h; hits give low values; 100% means same as DMSO wells;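 active = under 65% GFP response relative to DMSO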;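 note: median GFP channel fluorescence per well over the all cells gate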
# CIT2-GFP pick2 – yeast CIT2-GFP TOR reporter modulation, second cherry pick | S. cerevisiae CIT2-GFP strain, flow cytometry GFP, 3 h; DMSO control wells read 100% | hit rate 8% among 590 | shares compounds with LAP4 TOR yeast | GFP response vs DMSO, % at 10 µM;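 active = GFP response vs DMSO above about 150%, limit read from the data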;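 note: median green fluorescence per well over all gated yeast cells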
# AGP1-GFP pick2 – reconfirmed modulator of AGP1-GFP TOR reporter in yeast | percent response vs DMSO, % at 10 µM | S. cerevisiae AGP1-GFP strain, flow cytometry GFP, 3 h | 590 tested, under 10 active | shares compounds with LAP4 TOR yeast;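 active = over 150 percent of DMSO response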;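 note: median GFP channel fluorescence over all cells without mother daughter split; sample median GFP divided by mean DMSO control so 100% equals DMSO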
# Yeast autofluor – yeast s288c autofluorescence artifact, counter-screen | fluorescence change (kMESF span) at 33 µM | AID 2757 | shares compounds with LAP4 TOR yeast | 610 tested, under 10 active | S. cerevisiae s288c, 520 nm autofluorescence, flow cytometry, 3 h; hits give high values; zero means same as solvent-only cells;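 active = fluorescence span over the dose series, or activity score, above about 33, limit read from the data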
# * hit, by the source's call; i = inactive; · = not tested or not shown; + = active, no number. Shown are actives, neighbours in structure and some others; about 1.1% of the full set was active somewhere.
SMILES,CIT2-GFP yeast,VLA-4 inh,LAP4 TOR yeast,MEP2-GFP yeast,RPL19A-GFP yeast,AGP1-GFP MLPCN,LAP4 cherry2,MEP2 cherry2,RPL19A GFP CP2,CIT2-GFP pick2,AGP1-GFP pick2,Yeast autofluor
CCOC(=O)C1CCN(C(=O)CNC(=O)Cn2c(C)cc3ccccc3c2=O)CC1,104,-3,104,107,101,101,·,·,·,·,·,·
CCNc1nc(Cl)nc(N(NC(C)=O)C(C)CC)n1 (configuration not stated),58,-4,98,72,61,73,101,105,99,102,97,·
O=C(Cc1ccccc1F)NNC(=O)c1ccncc1,102,-3,103,93,97,108,·,·,·,·,·,·
CCN(CC(=O)NC(C)(C)C)C(=O)COc1c(Cl)cc(Cl)c2ccc(C)nc12,81,-1,227*,97,87,86,·,·,·,·,·,1
COc1cc(NC(=O)c2ccc(C)cc2)ccc1NC(=O)c1cc2ccccc2o1,76,13,84,168,92,34,·,·,·,·,·,0.1
CC(C)C[C@]1(c2ccccc2)ON(c2ccccc2C(F)(F)F)C1=O,97,17,88,89,100,74,104,100,105,112,99,-0.1
Cc1ccc(C(=O)Sc2cccccc2=O)cc1,74,6,244*,97,88,84,·,·,·,·,·,1.6
O=c1c2cc(Cl)ccc2nc(-c2ccccc2Cl)n1O,75,4,113,95,60,76,105,98,100,88,104,·
CN1CC=C2C(C#N)=C(N)C(C#N)(C#N)[C@H](c3cccc(Cl)c3)C2C1 (some centres not stated),96,-7,97,98,99,100,·,·,·,·,·,·
CCO[C@H]1OC(C(=O)N2CCOCC2)=C[C@@H](c2cn(C(C)=O)c3ccccc23)[C@@H]1CCCO,111,5,223*,507*,74,120,99,96,100,103,100,·
Cn1ncc2c(O/N=C(\N)c3ccc(C(C)(C)C)cc3)ncnc21,118,2,188*,91,66,64,·,·,·,·,·,1.8
COc1ccc(N(CC(=O)Nc2c(C)n(C)n(-c3ccccc3)c2=O)S(=O)(=O)c2ccc(C)cc2)cc1OC,101,1,96,102,103,100,·,·,·,·,·,·
CC[C@]1(c2ccccc2OC)ON(c2ccccc2C(F)(F)F)C1=O,85,4,118,100,93,81,150,120,103,118,110,0
Cc1cccnc1NC(=O)NC(=O)c1ccc(C(C)(C)C)s1,99,4,99,102,103,108,·,·,·,·,·,·
O=C1N(c2ccccc2C(F)(F)F)O[C@@]1(c1ccccc1)C1CCCC1,105,26,110,92,96,99,109,105,106,113,101,-0.2
C#CCOCCOCCOCCNc1nc(N2CCN(C(=O)CCCCCCCCCCNC(=O)[C@H](CCCCN)n3cc(CCCC(=O)O)nn3)CC2)nc(N2CCN(C(=O)CCCCCCCCCCNC(=O)[C@H](CCCN=C(N)N)n3cc(C[C@@H](C)CC)nn3)CC2)n1,80,-15,178*,99,81,86,108,165*,92,103,110,0
CCOC(=O)c1ccc(NC(=S)Nc2ccccc2N)cc1,92,0,104,91,95,85,·,·,·,·,·,·
O=C(C#Cc1ccccc1)c1cccc([N+](=O)[O-])c1,92,24,202*,95,77,99,·,·,·,·,·,0.31
COc1ccc(/C=C2/Sc3ccc(C(=O)N4CCc5ccccc5C4)cc3NC2=O)cc1,88,26,96,91,99,124,·,·,·,·,·,·
CCC1CCCCN1C(=O)C(=O)c1cn(CC(=O)N(CC)CC)c2ccccc12 (configuration not stated),181*,3,104,106,105,123,101,103,98,99,100,·
Cc1cc2ccccn2c1C(=O)c1ccc([N+](=O)[O-])o1,121,9,218*,101,84,97,·,·,·,·,·,18
CCCOC(=O)c1ccc(NC(=O)CC(C)(C)C)cc1,97,-4,103,102,102,102,·,·,·,·,·,·
Cc1ccc(CCNC(=O)Cc2ccc(NC3=NC4CS(=O)(=O)CC4S3)cc2)cc1 (configuration not stated),103,-19,104,107,103,108,·,·,·,·,·,·
COc1ccc2ccccc2c1/C=N/Nc1ccc(Cl)c(C(=O)O)c1,109,0,74,94,97,89,·,·,·,·,·,·
O=C(NNC(=S)NC(=O)C12CC3CC(CC(C3)C1)C2)c1ccncc1,·,-6,182*,117,83,94,·,·,·,·,·,1.5
O=C(Oc1cncc(Cl)c1)c1ccco1,102,1,90,94,96,89,·,·,·,·,·,·
COc1cc(C=C2C(=O)c3ccccc3C2=O)cc(OC)c1OC,89,-21,121,90,100,89,105,103,93,96,103,0.2
C#CCOCCOCCOCCNc1nc(N2CCN(C(=O)CCCCCCCCCCNC(=O)[C@H](CCCCN)n3cc(C)nn3)CC2)nc(N2CCN(C(=O)CCCCCCCCCCNC(=O)[C@@H]([C@H](C)CC)n3cc(CCCCCN)nn3)CC2)n1,89,-17,153*,87,88,80,114,121,96,107,101,·
